This note sets out measurements from PubChem BioAssay (NCI).

Each structure is given as a SMILES string. About 79,000 compounds went through this panel and 15% of them were active in at least one assay; those are over-represented in the sample as a whole. Values without a mark were called inactive. Active and inactive are the calls of the source. Cut-off read from the data, not from the text of the source: active = growth inhibition above about 70%; inactive = the rest.

A short description of test [1]: NCI Yeast Anticancer Drug Screen. Data for the rad50 strain (AID 155).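 Note: 0% = growth of vehicle-only cultures of the same strain.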 The note with it: S. cerevisiae rad50 strain growth inhibition; at 50.0 µM; stronger effect = higher value. In outline:
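Compounds were tested on a yeast strain with an engineered DNA damage repair alteration; the reported value is growth inhibition normalised to vehicle treatment.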

Test [2] in a line: NCI Yeast Anticancer Drug Screen. Data for the mec2-1 strain (AID 157). The note with it: S. cerevisiae mec2-1 strain, at 50.0 µM, stronger effect = higher value. In outline:
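Test agents were screened against the mec2-1 yeast strain, with defined DNA repair or cell cycle alteration. Growth was scored as inhibition against vehicle-only controls.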

Test [3] is described as follows: NCI Yeast Anticancer Drug Screen. Data for the sgs1 mgt1 strain (AID 161).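 Note: 0% = growth of cultures given vehicle only.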 The note with it: S. cerevisiae sgs1 mgt1 strain, at 50.0 µM, stronger effect = higher value. In outline: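 Read-out: growth inhibition vs vehicle controls. Cells: mutant yeast strain deficient in DNA damage repair.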
Test [4] is described as follows: NCI Yeast Anticancer Drug Screen. Data for the cln2 rad14 strain (AID 165).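 Note: 0% = growth equal to vehicle treated cultures.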 The note with it: S. cerevisiae cln2 rad14 strain, at 50.0 µM, stronger effect = higher value. In outline: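 Growth of compound-exposed yeast (cln2 rad14 genotype) measured and expressed as inhibition relative to vehicle.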
Test [5] can be described thus: NCI Yeast Anticancer Drug Screen. Data for the bub3 strain (AID 167). Particulars: S. cerevisiae bub3 mutant strain, at 50.0 µM, stronger effect = higher value. In outline:
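Growth of a checkpoint-deficient yeast mutant is measured after compound exposure. Values represent inhibition relative to vehicle.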

A short description of test [6]: NCI Yeast Anticancer Drug Screen. Data for the mlh1 rad18 strain (AID 175). Particulars: S. cerevisiae mlh1 rad18 strain growth inhibition; at 50.0 µM; stronger effect = higher value. In outline: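 In this whole-cell yeast screen, a strain with altered DNA damage repair is challenged with compound, and its growth is measured against matched vehicle-treated controls.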

Regarding `O=c1[nH]cnc2c1ncn2CCc1ccc([N+](=O)[O-])cc1[N+](=O)[O-]`, the growth inhibition is 3% in test [1]; -6.15% in test [2]; 9.4% in test [3]; -54.9% in test [4]; -15.1% in test [5]; -7.95% in test [6].

As to `O=[N+]([O-])c1ccc(C2SCc3nc4ccccc4n32)cc1` (stereo unspecified), the growth inhibition in test [1] was 3.4%; in test [2], -14.2%; in test [3], 49.1%; in test [4] it was 15.2%; in test [5] it was 23.1%; in test [6], -2.65%.

On to `COc1cccc2c1C(=O)c1c(O)c3c(c(O)c1C2=O)C[C@@](O)(/C(C)=N\NC(=O)CCC(N)C(=O)O)C[C@@H]3OC1CC(N)C(O)C(C)O1` (stereo partly specified) (tested in a mixture with another compound), for which the growth inhibition in test [1] is -30.9%; in test [2], -57.9%; in test [3] it was 0.65%; in test [4], -6.05%; in test [5], -25.8%; in test [6], -46.7%.

Regarding `O=C(c1ccccc1)c1cccc2c1ccc1ccccc12`, the growth inhibition was 13.4% in test [1]; 38.9% in test [2]; 38.3% in test [3]; 17% in test [4]; 23.4% in test [5]; 32.5% in test [6].

With `CN(C)n1c(O)c(N=O)sc1=S`, the growth inhibition in test [1] was -30.9%; in test [2] it was -6.25%; in test [3], -7.65%; in test [4], -25.7%; in test [5], -10.1%; in test [6], 5.55%.

For the compound `CC(=O)/C=C\C(=O)NNS(=O)(=O)c1ccc(C)cc1`, the growth inhibition in test [1] was 20.6%; in test [2] it was 12.7%; in test [3], -1.75%; in test [4], 9.35%; in test [5] it was 34.1%; in test [6], 46.7%.

Regarding `COC(=O)[C@@H]1[C@H](O)CC[C@H]2[C@@]1(C)CC[C@@H](C)[C@]2(COC(C)=O)CC(=O)c1ccoc1`, the growth inhibition in test [1] was -27.1%; in test [2], -32.2%; in test [3], -37%; in test [4] it was -27.1%; in test [5], -47.9%; in test [6], -45.8%.

In the case of `Fc1ccc(CSC(=S)Nc2ccc(I)cc2)cc1`, the growth inhibition in test [1] is 98.8% (active); in test [2] it was 99.2% (active); in test [3], 99.2% (active); in test [4], 99.2% (active); in test [5] it was 98.7% (active); in test [6] it was 99% (active).

Take `O=C1C(c2ccccc2)=C(c2ccccc2)C(c2ccc(Cc3ccc(C4=C(c5ccccc5)C(=O)C(c5ccccc5)=C4c4ccccc4)cc3)cc2)=C1c1ccccc1`: the growth inhibition in test [1] is 20.1%; in test [2] it was 32.4%; in test [3], 16.8%; in test [4], 14.6%; in test [5] it was 15.1%; in test [6] it was 26.6%.

As to `N#C/C(=C\c1ccccc1)C(=O)Nc1ccccc1`, the growth inhibition in test [1] is 17.3%; in test [2] it was 3.5%; in test [3], -1.35%; in test [4], -4.15%; in test [5], -4.7%; in test [6], 22.6%.

With `CCCCCCCC/C=C\CCCCCCCCCCCC(=O)O`, the growth inhibition in test [1] is -5.7%; in test [2], 5.75%; in test [3] it was 0.4%; in test [4], -46%; in test [5] it was -17%; in test [6], -6.25%.

Consider `CCCCOc1ccccc1C(=O)OC`, for which the growth inhibition in test [1] is 23.9%; in test [2], 5.55%; in test [3], 21.8%; in test [4], -0.6%; in test [5] it was 9.4%; in test [6] it was 18.5%.

Consider `COC(=O)c1c(C)cc(OC(=O)c2c(C)cc(OC)c(C)c2OC)c(C)c1O`, for which the growth inhibition in test [1] is 14.6%; in test [2], 3.5%; in test [3], -2.15%; in test [4], 10.4%; in test [5], -0.65%; in test [6], 4.65%.

As for `CN(C)C=Nc1ccn(C2CC(F)C(CO)O2)c(=O)n1` (stereo unspecified), the growth inhibition in test [1] was 4.55%; in test [2], 13.2%; in test [3] it was -22.4%; in test [4] it was -7.85%; in test [5] it was 8.8%; in test [6], 13%.

As to `CC1CC(C)(C)NC(C2CCC=CO2)O1` (stereo unspecified), the growth inhibition was 5.2% in test [1]; -3.9% in test [2]; -7% in test [3]; -20.6% in test [4]; -18.6% in test [5]; 5.9% in test [6].

In the case of `CC(=O)Oc1ccccc1OC(=S)N(C)C`, the growth inhibition in test [1] was 11.2%; in test [2], -7.35%; in test [3], -5.5%; in test [4], -39.2%; in test [5] it was 15.8%; in test [6], -26.8%.

Take `O=c1ccc2cc(Cl)ccc2o1`: the growth inhibition in test [1] was 12.6%; in test [2], -12.9%; in test [3] it was -7.8%; in test [4], -16.4%; in test [5] it was 18.1%; in test [6], -20.1%.

In the case of `CC1([N+](=O)[O-])COC2(CCCC2)OC1`, the growth inhibition is 26.4% in test [1]; 12.2% in test [2]; 4.75% in test [3]; -21.8% in test [4]; -12.9% in test [5]; 33.6% in test [6].

Turning to `O=C(COc1cccc(Cl)c1)Nc1ccccc1`, the growth inhibition is -2.9% in test [1]; -31.9% in test [2]; 7.85% in test [3]; -17.1% in test [4]; 39.7% in test [5]; 2.05% in test [6].

For the compound `CCCOC(=O)c1ccc(C(C)C)cc1`, the growth inhibition in test [1] was 1.1%; in test [2] it was 0.8%; in test [3], -5.3%; in test [4] it was 3.7%; in test [5], 2.25%; in test [6], -1%.

Regarding `O=c1[nH]n(Cc2ccccn2)c2ccc([N+](=O)[O-])cc12`, the growth inhibition in test [1] is 4.1%; in test [2], -7.8%; in test [3], -26.8%; in test [4] it was 0.95%; in test [5], 6.45%; in test [6], -14.2%.
